Data taken from PubChem BioAssay AID1159580 (chemical genetic matrix, 2015).
Among all 5,500 compounds or so, about 2,000 (36%) were called active. About 18% were inconclusive and are not listed. Rule as the data show it: active = normalized growth mostly below about 0.91 (no sharp cut-off); inconclusive = no clear call, values can overlap the other calls; inactive = mostly above about 0.92. Some of the results follow.

Assay: chemical genetic growth profiling, strain panel (AID 1159580);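 also: tested at 20 µM; growth read once vehicle control cultures reached saturation at 30 °C; 1 = growth at the plate median or of vehicle wells; lower values mean less growth of the strain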
Details: growth OD

Measured: normalized growth

CC(=O)N[C@@H](Cc1c[nH]c2ccccc12)C(=O)O
inactive: S. cerevisiae deletion strains, locus YJR075W, strain HOC1, active compounds read low 1 | S. cerevisiae deletion strains, locus YKL009W, strain mrt4, active compounds read low 0.981 | S. cerevisiae deletion strains, locus YKL068W, active compounds read low 1.01 | S. cerevisiae deletion strains, locus YKL085W, strain MDH1 (second series), active compounds read low 1.01 | S. cerevisiae deletion strains, locus YKL085W, strain MDH1, active compounds read low 1.01 | S. cerevisiae deletion strains, locus YKL160W, strain elf1, active compounds read low 0.962 | S. cerevisiae deletion strains, locus YKL190W, strain CNB1, active compounds read low 1 | S. cerevisiae deletion strains, locus YKR001C, strain vps1, active compounds read low 1.02 | S. cerevisiae deletion strains, locus YKR026C, strain gcn3, active compounds read low 0.987 | S. cerevisiae deletion strains, locus YKR091W, strain srl3, active compounds read low 0.977 | S. cerevisiae deletion strains, locus YLL001W, strain dnm1, active compounds read low 0.983 | S. cerevisiae deletion strains, locus YLL026W, active compounds read low 0.99 | S. cerevisiae deletion strains, locus YLL041C, strain sdh2, active compounds read low 1 | S. cerevisiae deletion strains, locus YLR027C, strain aat2, active compounds read low 0.994 | S. cerevisiae deletion strains, locus YLR039C, strain RIC1, active compounds read low 1.02 | S. cerevisiae deletion strains, locus YLR058C, strain SHM2, active compounds read low 1.01 | S. cerevisiae deletion strains, locus YLR102C, strain apc9, active compounds read low 1.02 | S. cerevisiae deletion strains, locus YLR113W, strain HOG1, active compounds read low 1 | S. cerevisiae deletion strains, locus YLR221C, strain rsa3, active compounds read low 1.01 | S. cerevisiae deletion strains, locus YLR258W, strain gsy2, active compounds read low 0.967 | S. cerevisiae deletion strains, locus YLR262C, strain YPT6 (second series), active compounds read low 1.02 | S. cerevisiae deletion strains, locus YLR262C, strain YPT6, active compounds read low 1.02 | S. cerevisiae deletion strains, locus YLR268W, strain sec22, active compounds read low 1.04 | S. cerevisiae deletion strains, locus YLR320W, strain mms22, active compounds read low 1.02 | S. cerevisiae deletion strains, locus YLR330W, strain CHS5, active compounds read low 1.01 | S. cerevisiae deletion strains, locus YLR342W, strain FKS1 (second series), active compounds read low 1.04 | S. cerevisiae deletion strains, locus YLR342W, strain FKS1, active compounds read low 0.981 | S. cerevisiae deletion strains, locus YLR357W, strain rsc2, active compounds read low 0.983 | S. cerevisiae deletion strains, locus YLR370C, strain arc18, active compounds read low 0.995 | S. cerevisiae deletion strains, locus YLR371W, strain rom2, active compounds read low 1.03 | S. cerevisiae deletion strains, locus YLR384C, strain iki3, active compounds read low 0.984 | S. cerevisiae deletion strains, locus YLR418C, strain cdc73, active compounds read low 1.07 | S. cerevisiae deletion strains, locus YML016C, strain PPZ1, active compounds read low 1.01 | S. cerevisiae deletion strains, locus YML032C, strain rad52, active compounds read low 1.02 | S. cerevisiae deletion strains, locus YML120C, strain ndi1, active compounds read low 0.989 | S. cerevisiae deletion strains, locus YML124C, strain tub3, active compounds read low 1.02 | S. cerevisiae deletion strains, locus YMR058W, strain fet3, active compounds read low 0.988 | S. cerevisiae deletion strains, locus YMR078C, strain ctf18, active compounds read low 1.02 | S. cerevisiae deletion strains, locus YMR125W, strain sto1, active compounds read low 0.973 | S. cerevisiae deletion strains, locus YMR129W, active compounds read low 0.976 | S. cerevisiae deletion strains, locus YMR205C, strain PFK2, active compounds read low 0.985 | S. cerevisiae deletion strains, locus YMR223W, strain ubp8, active compounds read low 1.02 | S. cerevisiae deletion strains, locus YMR231W, strain pep5, active compounds read low 0.978 | S. cerevisiae deletion strains, locus YMR263W, strain SAP30, active compounds read low 0.998 | S. cerevisiae deletion strains, locus YMR307W, strain GAS1, active compounds read low 0.959 | S. cerevisiae deletion strains, locus YNL067W, strain RPL9B, active compounds read low 1.01 | S. cerevisiae deletion strains, locus YNL071W, strain lat1, active compounds read low 0.99 | S. cerevisiae deletion strains, locus YNL128W, strain TEP1, active compounds read low 1.01 | S. cerevisiae deletion strains, locus YNL153C, strain GIM3, active compounds read low 1.01 | S. cerevisiae deletion strains, locus YNL183C, strain NPR1, active compounds read low 0.886 | S. cerevisiae deletion strains, locus YNL209W, strain ssb2, active compounds read low 0.989 | S. cerevisiae deletion strains, locus YNL233W, strain BNI4, active compounds read low 1.01 | S. cerevisiae deletion strains, locus YNL248C, strain rpa49, active compounds read low 0.98 | S. cerevisiae deletion strains, locus YNL250W, strain rad50, active compounds read low 1 | S. cerevisiae deletion strains, locus YNL271C, strain bni1, active compounds read low 1.03 | S. cerevisiae deletion strains, locus YNL298W, strain CLA4, active compounds read low 1.02 | S. cerevisiae deletion strains, locus YNL307C, strain MCK1, active compounds read low 1.03 | S. cerevisiae deletion strains, locus YNL322C, strain KRE1 (second series), active compounds read low 0.995 | S. cerevisiae deletion strains, locus YNL322C, strain KRE1, active compounds read low 1 | S. cerevisiae deletion strains, locus YNR049C, strain mso1, active compounds read low 0.959 | S. cerevisiae deletion strains, locus YNR052C, strain pop2, active compounds read low 1.01 | S. cerevisiae deletion strains, locus YOL006C, strain TOP1, active compounds read low 1.09 | S. cerevisiae deletion strains, locus YOL012C, strain htz1 0.924 | S. cerevisiae deletion strains, locus YOL147C, strain pex11, active compounds read low 1.02 | S. cerevisiae deletion strains, locus YOR001W, strain rrp6, active compounds read low 1.01 | S. cerevisiae deletion strains, locus YOR061W, strain CKA2, active compounds read low 1.01 | S. cerevisiae deletion strains, locus YOR069W, strain VPS5, active compounds read low 1 | S. cerevisiae deletion strains, locus YOR070C, strain gyp1, active compounds read low 0.996 | S. cerevisiae deletion strains, locus YOR080W, strain dia2, active compounds read low 0.986 | S. cerevisiae deletion strains, locus YOR083W, strain WHI5, active compounds read low 0.97 | S. cerevisiae deletion strains, locus YOR106W, strain vam3, active compounds read low 0.964 | S. cerevisiae deletion strains, locus YOR136W, strain idh2, active compounds read low 1.01 | S. cerevisiae deletion strains, locus YOR144C, strain elg1, active compounds read low 1.02 | S. cerevisiae deletion strains, locus YOR184W, strain ser1, active compounds read low 1.02 | S. cerevisiae deletion strains, locus YOR231W, strain MKK1, active compounds read low 0.994 | S. cerevisiae deletion strains, locus YOR265W, strain rbl2, active compounds read low 1.01 | S. cerevisiae deletion strains, locus YOR270C, strain vph1, active compounds read low 1.01 | S. cerevisiae deletion strains, locus YOR290C, strain snf2, active compounds read low 0.974 | S. cerevisiae deletion strains, locus YOR316C, strain cot1, active compounds read low 1.02 | S. cerevisiae deletion strains, locus YPL051W, strain arl3, active compounds read low 0.989 | S. cerevisiae deletion strains, locus YPL055C, strain LGE1, active compounds read low 1.01 | S. cerevisiae deletion strains, locus YPL078C, strain atp4, active compounds read low 0.978 | S. cerevisiae deletion strains, locus YPL106C, strain sse1, active compounds read low 0.949 | S. cerevisiae deletion strains, locus YPL240C, strain hsp82, active compounds read low 1 | S. cerevisiae deletion strains, locus YPL241C, strain CIN2, active compounds read low 1 | S. cerevisiae deletion strains, locus YPL256C, strain CLN2, active compounds read low 0.99 | S. cerevisiae deletion strains, locus YPR119W, strain clb2, active compounds read low 1.02 | S. cerevisiae deletion strains, locus YPR141C, strain kar3, active compounds read low 1.02 | S. cerevisiae deletion strains, locus YPR163C, strain tif3, active compounds read low 1.04 | S. cerevisiae deletion strains, locus YPR167C, strain met16, active compounds read low 1.01 | S. cerevisiae deletion strains, strain wtn01, active compounds read low 1.01 | S. cerevisiae strains, strain wild type, active compounds read low 1
